# The whole screen tested about 5,500 compounds, of which about 2,000 (36%) were called active. Roughly 18% stayed inconclusive and do not appear here. The list shows a part of the results. Unmarked numbers belong to inactive results. No stated cut-off is given here; in the data, active means normalized growth mostly below about 0.91 (no sharp cut-off); inconclusive means no clear call, values can overlap the other calls; inactive means mostly above about 0.92.
# Test: chemical genetic growth profiling, strain panel (AID 1159580);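 further: tested at 20 µM; growth read once vehicle control cultures reached saturation at 30 °C; 1 = growth at the plate median or of vehicle wells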
# Conditions: S. cerevisiae deletion strains, growth OD
# [1] = locus YAL013W, strain DEP1, stronger effect = lower value
# [2] = locus YBR229C, strain ROT2, stronger effect = lower value
# [3] = locus YCL061C, strain MRC1, stronger effect = lower value
# [4] = locus YDL101C, strain DUN1, stronger effect = lower value
# [5] = locus YDR150W, strain NUM1, stronger effect = lower value
# [6] = locus YEL061C, strain CIN8, stronger effect = lower value
# [7] = locus YGR078C, strain PAC10, stronger effect = lower value
# [8] = locus YHR030C, strain SLT2, stronger effect = lower value
# [9] = locus YHR087W, strain rtc3, stronger effect = lower value
# [10] = locus YJR043C, strain POL32, stronger effect = lower value
# [11] = locus YJR075W, strain HOC1, stronger effect = lower value
# [12] = locus YKL190W, strain CNB1, stronger effect = lower value
# [13] = locus YLR039C, strain RIC1, stronger effect = lower value
# [14] = locus YLR058C, strain SHM2 (second series), stronger effect = lower value
# [15] = locus YLR085C, strain ARP6, stronger effect = lower value
# [16] = locus YLR262C, strain YPT6, stronger effect = lower value
# [17] = locus YML094W, strain GIM5, stronger effect = lower value
# [18] = locus YMR219W, strain ESC1, stronger effect = lower value
# [19] = locus YMR263W, strain SAP30, stronger effect = lower value
# [20] = locus YNL153C, strain GIM3, stronger effect = lower value
# [21] = locus YNL298W, strain CLA4 (second series), stronger effect = lower value
# [22] = locus YNL322C, strain KRE1, stronger effect = lower value
# [23] = locus YNR030W, strain Alg12, stronger effect = lower value
# [24] = locus YPL055C, strain LGE1, stronger effect = lower value
# [25] = locus YPL241C, strain CIN2, stronger effect = lower value
# [26] = locus YPR135W, strain CTF4, stronger effect = lower value
# [27] = locus YJL187C, strain SWE1, stronger effect = lower value
# [28] = locus YOL006C, strain TOP1, stronger effect = lower value
# [29] = locus YGR229C, strain SMI1, stronger effect = lower value
# [30] = locus YNL128W, strain TEP1, stronger effect = lower value
structure (smiles),measurement,setting,value
CC(=O)Nc1cc([N+](=O)[O-])ccc1-n1cc(C)c(C(F)(F)F)n1,normalized growth,[1],0.966
same,normalized growth,[2],0.985
same,normalized growth,[3],0.978
same,normalized growth,[4],0.986
same,normalized growth,[5],0.947
same,normalized growth,[6],0.998
same,normalized growth,[7],0.996
same,normalized growth,[8],0.871
same,normalized growth,[9],0.982
same,normalized growth,[10],1
same,normalized growth,[11],0.973
same,normalized growth,[12],0.992
same,normalized growth,[13],0.935
same,normalized growth,[14],0.988
same,normalized growth,[15],0.94
same,normalized growth,[16],0.928
same,normalized growth,[17],0.963
same,normalized growth,[18],0.988
same,normalized growth,[19],0.917
same,normalized growth,[20],0.985
same,normalized growth,[21],0.962
same,normalized growth,[22],0.981
same,normalized growth,[23],0.962
same,normalized growth,[24],0.931
same,normalized growth,[25],1.03
same,normalized growth,[26],0.905
O=[N+]([O-])c1ccc(SC2=NCCN2)c(Cl)c1,normalized growth,[1],0.994
same,normalized growth,[2],1
same,normalized growth,[4],0.987
same,normalized growth,[5],0.985
same,normalized growth,[6],0.978
same,normalized growth,[7],0.987
same,normalized growth,[8],1.03
same,normalized growth,[9],1.01
same,normalized growth,[27],0.98
same,normalized growth,[10],0.964
same,normalized growth,[11],0.952
same,normalized growth,[12],0.994
same,normalized growth,[13],1
same,normalized growth,[14],0.992
same,normalized growth,[15],0.965
same,normalized growth,[16],1
same,normalized growth,[17],0.972
same,normalized growth,[18],0.977
same,normalized growth,[19],1.01
same,normalized growth,[20],1.02
same,normalized growth,[21],1.03
same,normalized growth,[22],0.984
same,normalized growth,[23],0.995
same,normalized growth,[28],1
same,normalized growth,[24],1.03
same,normalized growth,[25],0.985
same,normalized growth,[26],1.09
COC(=O)c1cc([N+](=O)[O-])ccc1NC(C)=O,normalized growth,[1],0.986
same,normalized growth,[2],1
same,normalized growth,[3],0.997
same,normalized growth,[4],1.01
same,normalized growth,"locus YDL134C, strain PPH21, stronger effect = lower value",1.01
same,normalized growth,[5],0.989
same,normalized growth,[6],0.989
same,normalized growth,[7],1
same,normalized growth,[29],1
same,normalized growth,[8],0.929
same,normalized growth,[9],1.02
same,normalized growth,[27],0.998
same,normalized growth,[10],0.994
same,normalized growth,[11],1.03
same,normalized growth,[12],0.995
same,normalized growth,[13],1.05
same,normalized growth,[14],0.996
same,normalized growth,[15],0.977
same,normalized growth,[16],1.03
same,normalized growth,[17],1.02
same,normalized growth,[18],0.999
same,normalized growth,[19],0.979
same,normalized growth,"locus YMR307W, strain GAS1, stronger effect = lower value",0.998
same,normalized growth,[30],1.01
same,normalized growth,[20],0.986
same,normalized growth,[21],0.958
same,normalized growth,[22],1.01
same,normalized growth,[23],1
same,normalized growth,[24],0.983
same,normalized growth,[25],1.03
same,normalized growth,[26],0.992
O=[N+]([O-])c1ccc2nsnc2c1,normalized growth,[1],0.836 (active)
same,normalized growth,[2],0.643 (active)
same,normalized growth,[4],0.583 (active)
same,normalized growth,[5],0.825
same,normalized growth,[6],0.626 (active)
same,normalized growth,[7],0.699 (active)
same,normalized growth,[29],0.979
same,normalized growth,[8],0.109 (active)
same,normalized growth,[9],0.649 (active)
same,normalized growth,[10],0.828 (active)
same,normalized growth,[11],0.55 (active)
same,normalized growth,[12],0.604 (active)
same,normalized growth,[13],0.795
same,normalized growth,[14],0.824 (active)
same,normalized growth,[15],0.227 (active)
same,normalized growth,[16],0.83
same,normalized growth,[17],0.533 (active)
same,normalized growth,[18],0.833 (active)
same,normalized growth,[19],0.8 (active)
same,normalized growth,[30],0.304 (active)
same,normalized growth,[20],0.738 (active)
same,normalized growth,[21],0.361 (active)
same,normalized growth,[22],0.999
same,normalized growth,[23],0.534 (active)
same,normalized growth,[28],0.496 (active)
same,normalized growth,[24],0.805 (active)
same,normalized growth,[25],0.286 (active)
same,normalized growth,[26],0.233 (active)
CC(=O)Nc1ccc([N+](=O)[O-])cc1[N+](=O)[O-],normalized growth,"locus YAR019C, strain CDC15, stronger effect = lower value",0.619 (active)
same,normalized growth,"locus YBL105C, strain PKC1, stronger effect = lower value",0.925
same,normalized growth,"locus YBR135W, strain CKS1, stronger effect = lower value",0.911
same,normalized growth,"locus YBR136W, strain MEC1, stronger effect = lower value",0.922
same,normalized growth,"locus YBR160W, strain CDC28, stronger effect = lower value",0.918
same,normalized growth,"locus YDL017W, strain CDC7, stronger effect = lower value",0.927
same,normalized growth,"locus YDL028C, strain MPS1, stronger effect = lower value",0.924
same,normalized growth,[4],0.671 (active)
same,normalized growth,"locus YDL108W, strain KIN28, stronger effect = lower value",0.912
same,normalized growth,"locus YDL132W, strain cdc53, stronger effect = lower value",0.838 (active)
same,normalized growth,"locus YDL214C, strain PRR2, stronger effect = lower value",0.165 (active)
same,normalized growth,"locus YDR052C, strain DBF4, stronger effect = lower value",0.931
same,normalized growth,"locus YDR054C, strain cdc34, stronger effect = lower value",0.625 (active)
same,normalized growth,"locus YDR226W, strain ADK1, stronger effect = lower value",0.911
same,normalized growth,"locus YDR477W, strain SNF1, stronger effect = lower value",0.188 (active)
same,normalized growth,"locus YER123W, strain YCK3, stronger effect = lower value",0.114 (active)
same,normalized growth,"locus YER133W, strain GLC7, stronger effect = lower value",0.131 (active)
same,normalized growth,"locus YFL009W, strain cdc4, stronger effect = lower value",0.899
same,normalized growth,"locus YFL029C, strain CAK1, stronger effect = lower value",0.605 (active)
same,normalized growth,"locus YFR003C, strain YPI1, stronger effect = lower value",0.926
same,normalized growth,"locus YFR019W, strain FAB1, stronger effect = lower value",0.27 (active)
same,normalized growth,"locus YFR028C, strain CDC14, stronger effect = lower value",0.9
same,normalized growth,"locus YGR040W, strain KSS1, stronger effect = lower value",0.206 (active)
same,normalized growth,"locus YGR052W, strain FMP48, stronger effect = lower value",0.175 (active)
same,normalized growth,"locus YGR092W, strain DBF2, stronger effect = lower value",0.349 (active)
same,normalized growth,[8],0.123 (active)
same,normalized growth,"locus YHR079C, strain IRE1, stronger effect = lower value",0.388 (active)
same,normalized growth,"locus YHR082C, strain KSP1, stronger effect = lower value",0.205 (active)
same,normalized growth,"locus YHR205W, strain SCH9, stronger effect = lower value",0.0559 (active)
same,normalized growth,"locus YIL147C, strain SLN1, stronger effect = lower value",0.927
same,normalized growth,"locus YJL095W, strain BCK1, stronger effect = lower value",0.174 (active)
same,normalized growth,"locus YJL128C, strain PBS2, stronger effect = lower value",0.878
same,normalized growth,"locus YJL157C, strain FAR1, stronger effect = lower value",0.307 (active)
same,normalized growth,"locus YJR016C, strain ILV3, stronger effect = lower value",0.924
same,normalized growth,"locus YJR066W, strain TOR1 (second series), stronger effect = lower value",0.145 (active)
same,normalized growth,"locus YJR066W, strain TOR1, stronger effect = lower value",0.152 (active)
same,normalized growth,"locus YKL048C, strain ELM1, stronger effect = lower value",0.707 (active)
same,normalized growth,"locus YKL067W, strain YNK1, stronger effect = lower value",0.284 (active)
same,normalized growth,"locus YKL101W, strain HSL1, stronger effect = lower value",0.534 (active)
same,normalized growth,"locus YKL193C, strain SDS22, stronger effect = lower value",0.753 (active)
same,normalized growth,"locus YKL203C, strain TOR2, stronger effect = lower value",0.213 (active)
same,normalized growth,"locus YLR113W, strain HOG1, stronger effect = lower value",0.153 (active)
same,normalized growth,"locus YLR133W, strain CKI1, stronger effect = lower value",0.438 (active)
same,normalized growth,"locus YLR403W, strain SFP1, stronger effect = lower value",0.21 (active)
same,normalized growth,"locus YML070W, strain DAK1, stronger effect = lower value",0.202 (active)
same,normalized growth,"locus YMR205C, strain PFK2 (second series), stronger effect = lower value",0.511 (active)
same,normalized growth,"locus YMR277W, strain FCP1, stronger effect = lower value",0.668 (active)
same,normalized growth,"locus YNL006W, strain LST8, stronger effect = lower value",0.927
same,normalized growth,"locus YNL020C, strain ARK1, stronger effect = lower value",0.558 (active)
same,normalized growth,"locus YNL161W, strain CBK1, stronger effect = lower value",0.722 (active)
same,normalized growth,"locus YNL183C, strain NPR1, stronger effect = lower value",0.105 (active)
same,normalized growth,"locus YNL207W, strain RIO2, stronger effect = lower value",0.909
same,normalized growth,"locus YNL222W, strain SSU72, stronger effect = lower value",0.711 (active)
same,normalized growth,"locus YNL307C, strain MCK1 (second series), stronger effect = lower value",0.241 (active)
same,normalized growth,"locus YOL078W, strain AVO1, stronger effect = lower value",0.679 (active)
same,normalized growth,"locus YOL136C, strain PFK27, stronger effect = lower value",0.227 (active)
same,normalized growth,"locus YOR061W, strain CKA2, stronger effect = lower value",0.587 (active)
same,normalized growth,"locus YOR119C, strain RIO1, stronger effect = lower value",0.196 (active)
same,normalized growth,"locus YOR231W, strain MKK1, stronger effect = lower value",0.396 (active)
same,normalized growth,"locus YOR329C, strain SCD5, stronger effect = lower value",0.929
same,normalized growth,"locus YPL031C, strain PHO85, stronger effect = lower value",0.213 (active)
same,normalized growth,"locus YPL153C, strain RAD53, stronger effect = lower value",0.271 (active)
same,normalized growth,"locus YPL204W, strain HRR25, stronger effect = lower value",0.276 (active)
same,normalized growth,"locus YPL209C, strain IPL1, stronger effect = lower value",0.915
same,normalized growth,"locus YPL256C, strain CLN2, stronger effect = lower value",0.164 (active)
same,normalized growth,"locus YPR025C, strain CCL1, stronger effect = lower value",0.92
same,normalized growth,"locus YPR106W, strain ISR1, stronger effect = lower value",0.926
same,normalized growth,"locus YPR111W, strain DBF20, stronger effect = lower value",0.902
same,normalized growth,"strain NNK1, stronger effect = lower value",0.931
same,normalized growth,"strain TSCII, stronger effect = lower value",0.587 (active)

# Source: PubChem BioAssay AID1159580 (chemical genetic matrix, 2015)
